Reference: PubChem BioAssay (Tox21)
Results filed as inconclusive are left out. A call without a number means that no potency is given here. Values without a mark were called inactive. Active and inactive are the calls of the source. Calls come from the whole dose curve; as a rule, active = well fitted cell-killing curve with a large enough effect in the repeat runs; inconclusive = weak or mixed curves, or effect the other way; inactive = no such curve, though single readings can be large or run the other way.

Experiment: qHTS assay to identify small molecule antagonists of the retinoid-related orphan receptor gamma (ROR-gamma) signaling pathway - cell viability counter screen (AID 1159520); note: nearly all actives have a fitted effect of over 50% in size
Settings: Tet-on RORgamma CHO cells viability, ATP luminescence, 16 h; series mostly up to 92.4 µM; activity, negative = cytotoxicity: at the top concentration
From the text: U.S. Tox21 Program National Center for Advancing Translational Sciences [NCATS] NIH Chemical Genomics Center [NCGC] U.S. Environmental Protection Agency [EPA] National Institutes of Environmental Health Sciences [NIEHS] National Toxicology Program [NTP] U.S. Food and Drug Administration [FDA] Tox21 Assay Overview: Nuclear steroid hormone receptors are involved in many biological processes including inflammatory responses, cell proliferation, and apoptosis. Environmental factors or compounds disrupting these nuclear receptor pathways and gene expression may promote susceptibility to immunotoxicants and autoimmune diseases. One important group of these expression factors are the retinoid-related orphan receptors. To assess compounds that may interfere with the retinoid-related orphan receptor gamma (ROR-gamma) transcription factor, a cell-based luciferase assay was used. The CHO cell-based assay utilizes a TET-inducible ROR expression factor and ROR response element-LUC reporter gene. Reporter gene activity was induced using Doxycycline Hyclate and measured after 16 hr incubation. Tet-on ROR gamma CHO cells were used to screen against the Tox21 10K compound library for cytotoxicity by measuring the viability of the cells based on the quantitation of the ATP.
Tox21 Assay Protocol Summary: Tet-on ROR gamma CHO cells were dispensed at 1,000 cells in 4 uL of culture medium per well into white wall/solid bottom 1536-well plates using a Multidrop Combi (Thermo Scientific, Waltham, MA) dispenser. Following incubation at 37 C and 5% CO2 for 4 hr, 23 nL of compounds dissolved in DMSO, positive controls or DMSO only were transferred by a Pintool station (Kalypsys, San Diego, CA) and after 2 hr incubation at 37 C, one ul of 1 uM (final concentration) of Doxycycline Hyclate was added to all the wells by using a Flying Reagent Dispenser (FRD) (Aurora Discovery, San Diego, CA). After 16 hr incubation at 37 C and 5% CO2, 5 uL of CellTiter-Glo reagent (Promega Corporation, Madison, WI) was added to each assay plate using FRD. After 30 min incubation at room temperature, luminescence was quantified on a ViewLux plate reader (Perkin Elmer, Waltham, MA).
With `OC1CCCCC1` the Potency was “inactive”.
With `CCOC(=O)CC(=O)OCC` the Potency was “inactive”.
In the case of `Cc1ccc(Cl)cc1`, the Potency was “inactive”.
For `COC(=O)OC`, the Potency was “inactive”.
In the case of `Cc1cccc(C)c1[N+](=O)[O-]`, the Potency was “inactive”.
With `NC(=O)NC(N)=O` the Potency was “inactive”.
In the case of `CCCCCCCCCCCC(=O)N(C)CC(=O)O`, the Potency was “inactive”.
With `O=c1n(CCCN2CCN(c3cccc(Cl)c3)CC2)nc2ccccn12` the Potency was “inactive”.
With `CC(C)(C)NC[C@H](O)COc1nsnc1N1CCOCC1` the Potency was “inactive”.
For `O=C1CCCCCCCCCCC1`, the Potency was “inactive”.
With `CCCCCNCCCCC` the Potency was “inactive”.
For `O=c1c(O)c(-c2ccc(O)c(O)c2)oc2cc(O)cc(O)c12`, the Potency was “inactive”.
With `NCCNCCNCCN` the Potency was “inactive”.
In the case of `COc1c2ccoc2cc2oc(=O)ccc12`, the Potency was “inactive”.
In the case of `OB(O)O`, the Potency was “inactive”.
With `CCCCCC(C)=O` the Potency was “inactive”.
With `OCC(O)CS` (stereo not given) the Potency was “inactive”.
In the case of `O=C(O)Cc1c[nH]c2ccccc12`, the Potency was “inactive”.
For `CCc1cccc(CC)c1N`, the Potency was “inactive”.
For `N#CCC(=O)O`, the Potency was “inactive”.
In the case of `NC1CCCCC1N` (stereo not given), the Potency was “inactive”.
With `CCCOC(=O)NCCCN(C)C` the Potency was “inactive”.
In the case of `CC(=O)c1nccs1`, the Potency was “inactive”.
In the case of `Cc1cc(CC(=O)O)n(C)c1C(=O)c1ccc(Cl)cc1`, the Potency was “inactive”.
For `Cc1cc(C)cc(O)c1`, the Potency was “inactive”.
In the case of `O=[N+]([O-])c1ccccc1C(F)(F)F`, the Potency was “inactive”.
For `COc1ccccc1[N+](=O)[O-]`, the Potency was “inactive”.
With `COc1ccc(N)c(OC)c1` the Potency was “inactive”.
For `OC[C@H]1O[C@@H](Oc2ccc(O)cc2)[C@H](O)[C@@H](O)[C@@H]1O`, the Potency was “inactive”.
In the case of `C=C(C)CC(C)(C)C`, the Potency was “inactive”.
For `CC[N+](CC)(CC(=O)Nc1c(C)cccc1C)Cc1ccccc1`, the Potency was “inactive”.
For `CC(=O)OCCC(C)C`, the Potency was “inactive”.
In the case of `OCCOCCOCCOCCOCCO`, the Potency was “inactive”.
With `CN1CCCC1=O` the Potency was “inactive”.
With `CCn1cc(C(=O)O)c(=O)c2cc3c(cc21)OCO3` the Potency was “inactive”.
With `O=C(Cl)c1ccc(C(=O)Cl)cc1` the Potency was “inactive”.
For `CC(CN1c2ccccc2Sc2ccccc21)N(C)C` (stereo not given), the “activity, negative = cytotoxicity” value was -17.8% [at 42.5 µM].
With `COC(=O)CCCCC(=O)OC` the Potency was “inactive”.
In the case of `CC(C=O)Cc1ccc(C(C)(C)C)cc1` (stereo not given), the Potency was “inactive”.
In the case of `Brc1ccc(Oc2ccc(Br)cc2)cc1`, the Potency was “inactive”.
